Screen size: about 360,000 compounds; about 11,000 (3.1%) were called active. Where a call stands in place of a potency, no number is given. Roughly 4% stayed inconclusive and do not appear here. The call rests on the fitted dose curve; in most records, active means well fitted inhibition curve with a large enough effect; inconclusive means small, poorly fitted or top-dose-only effect; inactive means no such curve, though single readings can be large or run the other way. The sample as a whole holds a higher share of actives than the screen did.
Potency means the concentration at half of the fitted maximal effect.

This assay deals with Schistosoma mansoni thioredoxin glutathione reductase (TGR) (UniProt Q962Y6). The experiment in a line: qHTS Assay for the Inhibitors of Schistosoma Mansoni Peroxiredoxins. Further: nearly all actives have a fitted effect of over 60% in size. Conditions: purified TGR, DTNB reduction, TNB absorbance 405 nm; series mostly up to 114 µM. The text has this:
Schistosomiasis is a major neglected tropical disease that currently affects over 200 million. It is caused by different species of flatworms, such as Schistosoma mansoni. Over the last century, drugs to treat the disease have evolved from potassium antimonyl tartrate, artemisinin, oxamniquine, to praziquantel, with praziquantel remaining the universally-used single drug of choice over the past three decades. However, transmission rates have changed little with praziquantel, and there is evidence for the development of drug resistant parasites. Because there is currently no suitable alternative therapy available, there is an urgent need to identify new targets and drugs for schistosomiasis treatment. Thioredoxin glutathione reductase (TGR), one uniquely positioned S. mansoni enzyme, has been identified as a major component of the worms' distinct and compressed antioxidant "firewall". TGR is a multifunctional enzyme that catalyzes the interconversion between reduced and oxidized forms of both glutathione (GSH) and thioredoxins, thus making it an attractive new antiparasitic target. Recently, a quantitative high-throughput screen of the NIH Molecular Libraries Small Molecule Repository (MLSMR, ~71K at the time of the screen in 2007) was performed using an assay that targeted both TGR and peroxiredoxin2 (Prx2, an H2O2-reducing enzymatic component of the S. mansoni redox "firewall") by following the decrease of NADPH fluorescence. […] Additional mechanistic link between exogenous NO donation and parasitic injury for the oxadiazole-2-oxide class of compounds was also expanded and better defined. Although the screen addressed both TGR and Prx2, the assay required post-screen target deconvolution for further characterization of the actives. In addition, the fluorescence assay was also subject to fluorescence interference from compound library members. We have developed a 1536-well-based kinetic HTS assay to address TGR alone. The assay followed the reduction of 5, 5'-dithiobis (2-nitrobenzoic acid) (DTNB) (Ellman's reagent) by NADPH and measured the increase in absorbance at 412 nm of the reaction product, TNB. […] This assay format can be used to screen the current MLSMR collection (with >300K compounds available) to find novel TGR inhibitors. Furoxan is a good choice to serve as a positive control in the primary HTS assay.
Three microliters of reagents (100 uM NADPH and 20 nM TGR or 100 uM NADPH as no-enzyme control) were dispensed into 1,536-well black clear-bottomed plates. Compounds (23 nL) were transferred via Kalypsys pin tool equipped with 1536-pin array (10 nL slotted pins, V&P Scientific, San Diego, CA). The plates were then be incubated for 15 min at room temperature, and 1 uL aliquot of 500 uM NADPH were added, immediately followed by a 1 uL aliquot of 15 mM DTNB to start the reaction. The plate was transferred to a ViewLux high-throughput CCD imager (Perkin-Elmer, Wellesley, MA) where kinetic measurements of the TNB absorbance were acquired using a 405 excitation filter. Throughout the screen, reagent bottles and all liquid lines were made light-tight to minimize reagent degradation. All screening operations were performed on a fully integrated robotic system (Kalypsys, San Diego, CA) containing one RX-130 and two RX-90 anthropomorphic robotic arms (Staubli, Duncan, SC). Library plates were screened starting from the lowest and proceeding to the highest concentration, and a "double-dipping" step of the highest concentration was required to access higher concentrations of compounds. Vehicle-only plates, with DMSO being pin-transferred to the entire column 5-48 compound area, were inserted uniformly at the beginning and the end of each library in order to monitor for and record any shifts in the background, which can be affected by reagent dispensers or loss in enzyme activity overtime. […]
Turning to `COC(=O)c1cccc(Cn2nnc3sc4c(c3c2=O)CCC(C(C)(C)C)C4)c1` (stereo not given), the Potency entry was “inactive”.
As for `CCOc1ccc(-n2c(SCC(=O)NCc3ccccc3)nc3n[nH]c(C)c3c2=N)cc1`, the entry is “inactive”; as for `COc1ccc(CCN2C(=O)N(c3cccc(OC)c3)C(=O)C2CC(=O)Nc2ccccc2)cc1` (stereo not given), “inactive”.
Next, `O=C(c1ccc(Cl)s1)N(Cc1nnc(-c2ccccc2Cl)o1)C1CC1`: “inactive”; `O=C1CC(N2CCN(c3ccc(F)cc3)CC2)C(=O)N1c1ccccc1` (stereo not given): 50.1 µM (active); `COc1ccc(-c2cn3c(C)c(C(=O)Nc4cc(C)cc(C)c4)sc3n2)cc1`: “inactive”.
As for `O=C(COc1ccc(Cl)cc1)N(Cc1ccco1)Cc1ccco1`, the Potency entry is “inactive”.
Next, `O=C(CSc1nnc(-c2c[nH]c3ccccc23)o1)c1ccccc1`: “inactive”; `CCOC(=O)c1c(-c2ccc(-c3ccccc3)cc2)csc1NC(=O)CCC(=O)O`: “inactive”; `O=C(O)CCCC(=O)N1N=C(c2ccco2)CC1c1ccco1` (stereo not given): “inactive”.
Next, `O=C1NC(=O)N(Cc2ccco2)C(=O)/C1=C\c1ccc(-c2ccc(F)cc2)o1`: 11.2 µM (active); `Cc1ccc(-c2onc(C)c2C)cc1S(=O)(=O)Nc1ccccn1`: “inactive”.
For the compound `CCc1cc2c(cc(C(=O)OC)n2Cc2nc(-c3ccc(C)cc3)oc2C)s1`, the Potency entry is “inactive”.
As for `O=C(Nc1ccc(Cl)cc1)C1c2cccc[n+]2CC(=O)N1Cc1ccc2c(c1)OCO2` (stereo not given), the Potency is 20 µM (active).
As for `COc1ccccc1C(=O)Nc1ccc(OCc2nnc3c4ccccc4c(C)nn23)cc1`, the Potency entry is “inactive”.
As for `Cc1ccccc1-n1c(C)cc(/C=C2\NC(=O)NC2=O)c1C`, the Potency entry is “inactive”.
For the compound `O=C(NCCc1ccc(Cl)cc1)c1ccc2nc(CCc3ccccc3)oc2c1`, the Potency result was “inactive”.
Next, `CC(C)(C)c1ccc(S(=O)(=O)Nc2ccc(O)c(Sc3nc4ccccc4s3)c2)cc1`: “inactive”; `Cc1cc(N2CCOCC2)nc2ccc(NC(=S)N3CCN(Cc4ccccc4)CC3)cc12`: “inactive”; `CCOC(=O)C(=Cc1ccccc1OC)C(=O)OCC`: 28.2 µM (active).
`COc1ccc(-c2csc(NC(=O)COC(=O)Cc3ccc(Cl)cc3Cl)n2)cc1`: the Potency result is “inactive”.
Next, `Cc1cccc(NC(=O)Cn2nc(-c3ccc(Cl)cc3)c3ccccc3c2=O)c1`: “inactive”.
As for `Cc1cc(C)cc(C(=O)NCCN2CCOCC2)c1`, the entry is “inactive”; as for `COC(=O)C1=C(C)N(C)C(C)=C(C(=O)OC)C1c1cccc(Br)c1`, “inactive”.
As for `Cc1ccc(C(=O)OC2=CC(=O)CC(C)(C)C2)cc1`, the figure is 44.7 µM (active); as for `COc1ccc(S(=O)(=O)NCC(c2ccc(N(C)C)cc2)N2CCc3ccccc32)cc1OC` (stereo not given), “inactive”; as for `COc1ccccc1NC(=O)CSc1nnc(-c2ccoc2C)n1CCc1ccccc1`, “inactive”.
With `Cc1ccc(-c2c3c(=O)n(C)c(=O)n(C)c3cn2-c2ccccc2O)cc1`, the Potency entry was “inactive”.
With `O=C1CC(Sc2ncn[nH]2)C(=O)N1c1ccccc1` (stereo not given), the Potency was 0.501 µM (active).
As for `C/C(=N/NC(=O)CC(=O)N/N=C(\C)c1ccc([N+](=O)[O-])cc1)c1ccc([N+](=O)[O-])cc1`, the entry is “inactive”; as for `COCCCNC(=O)C1CC(=O)N(CCc2ccc(F)cc2)C1` (stereo not given), “inactive”; as for `Cn1nc(-c2ccccc2)c2cc([N+](=O)[O-])ccc21`, “inactive”.
Next, `CN(Cc1ccccc1)c1ncnc2onc(-c3ccc(F)cc3)c12`: “inactive”; `C=C(C)C(=O)O[C@H]1C/C(C)=C\C(=O)/C=C(\C)[C@H](O)[C@@H]2OC(=O)C(=C)[C@@H]21`: 3.55 µM (active); `CCNC(=S)N1CCN(CCN=CC2=C(O)CC(C)(C)CC2=O)CC1`: “inactive”.
Next, `Cc1oc2ncn(CC(C)C)c(=O)c2c1C(=O)N1CCN(c2ccccc2F)CC1`: “inactive”.
With `O=C(CCl)N(Cc1cccc([N+](=O)[O-])c1)c1cccc(Cl)c1`, the Potency is 2.51 µM (active).
Regarding `CCOc1ccc(NC(=O)CCc2c(C)nn(-c3ccc(N4CCCC4)nn3)c2C)cc1`, the Potency entry was “inactive”.
With `CN1C(=O)CC(N2CCN(c3ccccn3)CC2)C1=O` (stereo not given), the Potency result was “inactive”.
As for `Cn1c(-c2ccc(F)cc2)cnc1SCC(=O)NCc1ccco1`, the figure is 31.6 µM (active); as for `N#CC1=C(N)Oc2c(c(=O)oc3ccccc23)C1c1ccccc1OC(=O)c1cccs1` (stereo not given), “inactive”; as for `CC(=O)Nc1ccc(S(=O)(=O)NCCc2ccccc2)cc1`, “inactive”.
Next, `CC1CCC2(CC1)N=C(c1ccccc1)C(=O)N2CC(=O)Nc1ccc(F)c(Cl)c1` (stereo not given): “inactive”.
Next, `CC(C)c1nc(CNC(=O)CC2C(=O)NCCN2Cc2ccoc2)cs1` (stereo not given): 35.5 µM (active); `CCOc1cc(C2c3c(-c4ccc(Br)cc4)n[nH]c3C(=O)N2c2ccc(Cl)cc2)ccc1O` (stereo not given): “inactive”.
With `CC(C)(C)c1ccc(C(=O)N2CCC(c3nc(-c4ccc(S(=O)(=O)N5CCCC5)cc4)no3)CC2)cc1`, the Potency entry is “inactive”.
As for `COc1ccccc1-c1nnc(C2CCN(C(=O)c3ccc(Cl)cc3)CC2)o1`, the entry is “inactive”; as for `CCOc1ccc(S(=O)(=O)N(CC(=O)NCCSCc2ccc(C)cc2)c2ccccc2)cc1`, “inactive”.
For `COc1cccc(-c2n[nH]c3c2C(c2cccc(O)c2)N(C)C3=O)c1` (stereo not given), the Potency entry is “inactive”.
As to `COC(=O)c1scc(-c2ccc(C)cc2)c1S(=O)(=O)Nc1cc(Cl)c(OC)cc1OC`, the Potency entry was “inactive”.

The values are drawn from PubChem BioAssay AID485364 (National Center for Advancing Translational Sciences (NCATS), 2010).
